Screening results deposited in PubChem by Buhrlage Lab, Dana-Farber Cancer Institute and Novartis Institutes for BioMedical Research (Cambridge, Mass).
USP17 inh: inhibitors of human USP17 deubiquitinase; purified USP17, Ub-rhodamine cleavage fluorescence, 3 h; inhibition, % at 50 µM; 47,000 compounds, 6.5% hits
USP7 block: inhibitors of human USP7 deubiquitinase | AID 1645854, 2021 | purified USP7, Ub-rhodamine cleavage fluorescence | inhibition, % at 20 µM | 47,000 compounds, 0.3% hits | Ubiquitin carboxyl-terminal hydrolase 7 (Homo sapiens), Q93009
USP30 block: inhibitors of human USP30 deubiquitinase. purified USP30, Ub-rhodamine cleavage fluorescence. 47,000 compounds, 5.3% hits. inhibition, % at 25 µM. AID 1645860, 2021
UCHL1 inh: inhibitors of human UCHL1 deubiquitinase; Ubiquitin carboxyl-terminal hydrolase isozyme L1 (Homo sapiens), P09936; purified UCHL1, Ub-rhodamine cleavage fluorescence; inhibition, % at 20 µM; 47,000 compounds, 0.2% hits; AID 1645859, 2021
Target sequence (P09936 whole entry, looked up): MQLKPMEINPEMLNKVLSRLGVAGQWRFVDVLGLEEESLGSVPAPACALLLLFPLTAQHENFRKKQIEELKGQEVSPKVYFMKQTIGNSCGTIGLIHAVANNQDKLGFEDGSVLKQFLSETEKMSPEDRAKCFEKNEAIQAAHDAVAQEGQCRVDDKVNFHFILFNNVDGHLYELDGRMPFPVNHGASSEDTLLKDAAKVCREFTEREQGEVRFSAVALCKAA
USP8 inh: inhibitors of human USP8 deubiquitinase; Ubiquitin carboxyl-terminal hydrolase 8 (Homo sapiens), P40818; purified USP8, Ub-rhodamine cleavage fluorescence, 30 min; inhibition, % at 20 µM; 47,000 compounds, 4.2% hits; AID 1645853, 2021
USP10 inh: inhibitors of human USP10 deubiquitinase; purified USP10, Ub-rhodamine fluorescence, 60 min; inhibition, % at 20 µM; 47,000 compounds, 1.1% hits
Of the large screens only hits and unclear results are named; the others gave an inactive call. Only some compounds are listed: those with a hit (about 12% of all), similar ones and a draw of the others. Rule as the data show it: active = inhibition above about 30%; inactive = the rest.

N#Cc1ccc(NC(=O)COc2ccc(-n3cnnn3)cc2)cc1	USP17 inh 49, USP30 block 37
CCc1ccc(Nc2cc(C(=O)NC3CCCC3)c3ccccc3n2)cc1	none
Cc1ccc(-c2cc(NC(=O)C(C)C)c(=O)n(CC(=O)Nc3cc(F)cc(F)c3)n2)cc1	none
O=C(CSc1nnc(-c2ccncc2)n1Cc1ccccc1)c1ccc2[nH]c(O)cc2c1	USP17 inh 58, USP8 inh 65
O=C(Cn1c(=O)n(-c2ccccc2)c2ncccc21)NCc1ccccc1F	none
Cc1ccc(-n2nnc(C(=O)Nc3ccccc3F)c2C)cc1C	USP17 inh 56 (no result: USP30 block)
CC1CCN(c2ccc3ccc(C(=O)N4CCCN(C)CC4)cn23)CC1	none
O=C(Nc1nc2cc3c(cc2s1)OCCO3)C1CCCCC1	none
Cc1ccccc1CNC(=O)C1CCCN(S(=O)(=O)N2CCCCC2)C1 (centres undefined)	none
COC(=O)c1cc(S(=O)(=O)NCCc2ccc(OC)c(OC)c2)cn1C	none
Cc1cc(=O)[nH]c2nnc(SCC(=O)c3ccccc3)n12	none (no result: USP7 block)
CC1(C)CC2=C(C=O)[C@]34C[C@@]3(C[C@H]2C1)C(=O)OC4O (some centres undefined)	none
O=C(Nc1ccc(S(=O)(=O)N2CCCCC2)cc1)c1ccccn1	USP17 inh 75 (no result: USP30 block)
CCN1C(=O)Cc2cc(NS(=O)(=O)c3cc(C)ccc3C)ccc21	USP8 inh 40
CCc1nnc(NC(=O)Cn2ncc3ccccc32)s1	none
CC(=O)Nc1ccc2c(c1)nc(CCN1CCN(c3ccc(F)cc3)CC1)n2C	none
Cc1ccc(C(=O)N2CC[C@@H]3[C@H](C2)CN3C(=O)c2ccccc2)cc1	USP30 block 30
Cc1ccc(NC(=O)C2C3C=CC4(O3)C2C(=O)N(C2CC2)C4C(=O)NC2CCCCC2)cc1Cl (centres undefined)	none
CCOc1ccc(S(=O)(=O)N(CC(=O)Nc2ccccc2)C(C)c2ccccc2)cc1 (centres undefined)	none
CCCS(=O)(=O)N1CCC2(CCCN(c3ncc(F)cn3)C2)C1 (centres undefined)	none
COc1ccc(C(=O)NNC(=O)c2ccc(O)cc2)cc1OC	none
O=C1/C(=C\c2ccc(O)cc2)CC/C1=C/c1ccc(O)cc1	none
Cc1ccc(NCc2cc3c(C(C)(C)C)nn(-c4ccc(Cl)cc4)c3[nH]c2=O)cc1C	USP17 inh 43, USP8 inh 88
Cc1cc(C)c2c(N)c(C(=O)Nc3ccccc3Br)sc2n1	USP17 inh 77 (no result: USP30 block)
O=C(c1ccc(N2CCc3ccccc32)s1)N1CCC(N2CCCCC2)CC1	USP17 inh 46
COc1ccccc1CNC(=O)CCc1cn(Cc2ccc(Cl)cc2)c2ccccc12	USP17 inh 32
Cc1ccc(Nc2nc(C(=O)NCCCN3CCCC3=O)cc3occc23)cc1	none
Cc1nc(Nc2nncs2)cc(C2CCCN2Cc2cccnc2)n1 (centres undefined)	none
O=C(NCC(=O)N1CCC2(CC1)NCCc1[nH]cnc12)c1ccc(-c2ccccc2)cc1	USP8 inh 48.6
Cc1ccc(C)c(S(=O)(=O)Nc2ccc(C(=O)N3CCCC3c3cccnc3)cc2)c1 (centres undefined)	none
CCOC(=O)N1CCN(S(=O)(=O)c2ccc(F)c(C(=O)Nc3ccccc3Cl)c2)CC1	USP30 block 35.7
COc1ccc(Cl)cc1S(=O)(=O)N1CCN=C1N1CCCCC1	none
O=C(Cc1cccc2ccccc12)Nc1ccc(N2CCCCC2)cc1	none
CCC1(CC)Oc2ccc(C(=O)CCN(C)C)cc2O1	USP30 block 35, USP8 inh 32
COc1ccc2occ(-c3ccc4c(c3)OCCO4)c(=O)c2c1	USP30 block 33
Cc1ccc(-c2cn(CC(=O)NCc3cccc(F)c3)c(=O)o2)cc1	USP17 inh 77, USP30 block 56
O=C(Cn1c(COc2ccccc2)nc2ccccc21)Nc1cc(Cl)cc(Cl)c1	USP30 block 31, USP8 inh 73
Cc1ccccc1OCC(=O)Nc1ccc(O)c(-c2nc3ccccc3o2)c1	none
COc1ccc(NC(=O)Cn2c(=O)n(CCC(=O)NC3CCCC3)c(=O)c3ccccc32)cc1Cl	none
Cc1ccc(NC(=O)Cc2nnc3c(-c4nc(C5CC5)no4)cccn23)cc1	USP17 inh 52, USP7 block 58, USP30 block 36, UCHL1 inh 59, USP8 inh 97, USP10 inh 48
COc1cc(C)cc2c1C(=O)c1c(cc(O)c(Cl)c1O)C2=O	USP17 inh 73.9, USP7 block 71.5, UCHL1 inh 72.7
Cc1ccc(CNC(=O)c2cc3occc3c(Nc3ccccc3)n2)cc1	USP17 inh 49, USP8 inh 57
COc1ccc(C(=O)Nc2ccccc2C(=O)NC(Cc2ccc(O)cc2)C(=O)NNC(=O)Cc2ccc(OC)c(OC)c2)cc1 (centres undefined)	USP17 inh 31.3, USP30 block 30.8, USP10 inh 66.6
COc1ccc(-c2nc3ccccc3o2)cc1NC(=O)/C=C/c1ccccc1	none
COc1ccc(-c2cc(C(=O)N3CCN(c4ccc(N5CCOCC5)nn4)CC3)[nH]n2)cc1	USP17 inh 37.5
CCc1nnc(-c2cc(S(=O)(=O)N3CCCCC3)c[nH]2)o1	none (no result: USP30 block)
CCc1c(Cl)c(O)c(Cl)c(O)c1C(=O)O[C@H]1C(C)O[C@@H](OC/C2=C\C=C\CC(O)/C(C)=C/C(CC)C(O[C@@H]3OC(C)(C)[C@H](O)C(OC(=O)C(C)C)[C@@H]3O)/C(C)=C/C(C)=C/CC(C(C)O)OC2=O)[C@@H](OC)C1O (some centres undefined)	USP30 block 91
Cn1c(=O)c2c(nc(N3CCN(C(=O)c4ccco4)CC3)n2CCSc2nnnn2-c2ccccc2)n(C)c1=O	USP30 block 37.5
COc1ccc(S(=O)(=O)N2CCCCCC2c2sccc2C)cc1 (centres undefined)	USP30 block 30
COc1ccccc1NC(=O)Cn1cncc(C(=O)NC2CC2)c1=O	none
Cc1ccsc1C(=O)N1C[C@H](Oc2cccnc2)[C@H]2OCCC[C@H]21	none
Cc1nn(C)c(C)c1-c1cnc(CC2CCCN(S(C)(=O)=O)C2)cn1 (centres undefined)	none
COCCCn1c(C(=O)NCC(=O)OC(C)C)cc2c(=O)n3ccccc3nc21	none
COc1ccc(CCNC(=O)Cn2c(=O)n(CCCCC(=O)NCc3ccc4c(c3)OCO4)c(=O)c3ccccc32)cc1OC	none
Cc1ccc(Cn2c(=O)c3ncccc3n(CC(=O)NCc3ccc(F)cc3)c2=O)cc1	USP17 inh 77, USP30 block 84, USP8 inh 81, USP10 inh 34
O=C(NC1CCCCCC1)c1cnn(-c2ccccc2)c1C1CC1	none
